Publication PMC7826789 (International Journal of Molecular Sciences, 2021)

What follows are compounds tested on TBK1. Settings: Compound Concentration (nM):1000.
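Also: KINOMEscan scanMAX binding as percent activity remaining versus control; lower means stronger binding.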

SMILES	Percent Control [%]
CN1CCN(C(=O)c2ccc(NC(=O)Nc3ccc(N(C)c4ccnc(Nc5ccc(CS(C)(=O)=O)cc5)n4)cc3)cc2)CC1.Cl [GW830263A]	55
COc1cc2ncnc(Nc3ccc4c(cnn4Cc4ccccc4)c3)c2cc1OC.Cl [GW282449A]	100
CC1=C(C(=O)Nc2ccc3[nH]ncc3c2)C(c2ccc3ccccc3c2)CC(=O)N1 (stereo not shown) [GSK270822A]	81
O=C(Nc1n[nH]c2nc(-c3ccc(O)cc3)c(Br)cc12)C1CC1 [SB-725317]	86
CCS(=O)(=O)c1ccc(OC)c(Nc2ncc(-c3cccc(F)c3)o2)c1 [GW621970X]	100
COc1ccc2cc(-c3c(-c4ccncc4)nc(-c4ccc(S(C)(=O)=O)cc4C)n3C)ccc2c1 [SB-633825]	65
COc1ccccc1-c1cc(/C=C2\C(=O)Nc3ncc(Br)cc32)cc(Br)c1O [GW442130X]	100
CN(C)c1cc2c(Nc3ccc4c(cnn4Cc4ccccc4)c3)ncnc2cn1 [GW282974X]	55
COc1ccc2[nH]c3c4[nH]c5ccc(OC)cc5c4c4c(c3c2c1)C(=O)NC4=O [GW296115X]	59
COc1cccc(-n2ncc3c(N/N=C/c4ccncc4)ncnc32)c1 [GW784752X]	100
CC1=C(C(=O)Nc2ccc3[nH]ncc3c2)C(c2ccc(Cl)c(Cl)c2)CC(=O)N1 (stereo not shown) [GSK299115A]	92
COc1ccc(COc2ccc(Cc3cnc(N)nc3N)cc2OC)cc1 [GW632580X]	99
NS(=O)(=O)c1ccc(N/N=C2\C(=O)Nc3ccc(Cl)cc32)cc1 [GW280670X]	100
COc1cccc(-c2c[nH]c3c(N/N=C/c4ccncc4)ncnc23)c1 [GW814408X]	71
COC(=O)Nc1nc2ccc(Oc3ccc(NC(=O)Nc4cc(C(F)(F)F)ccc4F)cc3)cc2s1.Cl [GW693917A]	69
COc1ccc2c(-c3ccnc(Nc4cccc(OC(F)(F)F)c4)n3)cnn2n1 [GW810372X]	80
NS(=O)(=O)c1ccc(N/N=C2\C(=O)Nc3ccc(-c4cnco4)cc32)cc1 [GW276655]	63

SMILES	Percent Control [%]
Cl.c1ccc(Cc2nc3ccc(Nc4ncnc5ccccc45)cc3[nH]2)cc1 [GR269666A]	100
C/C(Nc1ccc(S(N)(=O)=O)cc1)=C1/C(=O)Nc2ccccc21 [GW335962X]	75
COc1cc(N2CCN(C(C)C)CC2)ccc1Nc1nc(Nc2ccc(F)cc2C(=O)NC[C@@H](O)CO)c2cc[nH]c2n1 [GSK1392956A]	100
Nc1ncnc2occ(-c3ccc(NC(=O)Nc4cc(C(F)(F)F)ccc4F)cc3)c12 [GW770249X]	100
CC(C)COC(=O)c1ccc2c(c1)/C(=C/Nc1ccc(S(N)(=O)=O)cc1)C(=O)N2 [GW416981X]	17
Cl.O=C(Nc1ccc(Oc2ccc3[nH]c(NC(=O)c4ccccc4)nc3c2)cc1)Nc1cc(C(F)(F)F)ccc1F [GW709042A]	88
CCc1ccc(Oc2nccc(-c3c(-c4ccc(F)cc4)ncn3C3CCNCC3)n2)cc1 [SB-242719]	65
COc1cc(C)c(N(C)C(=O)CN(C)C)cc1Nc1nc(Nc2cccc(F)c2C(N)=O)c2cc[nH]c2n1 [GSK2219385]	69
NS(=O)(=O)c1ccc(Nc2ncc(-c3ccccc3)o2)cc1 [GW572399X]	100
CCS(=O)(=O)c1ccc(OC)c(Nc2ncc(-c3cccc(OC)c3)o2)c1 [GW580509X]	100
C[C@@H](Oc1cc(-n2cnc3ccc(OC4CCN(C)CC4)cc32)sc1C(N)=O)c1ccccc1Cl [GSK579289A]	67
COc1cc2ncn(-c3cc(O[C@H](C)c4ccccc4Cl)c(C(N)=O)s3)c2cc1OC [GSK237701A]	80
O=C1Nc2ccc(C(=O)c3ccco3)cc2C1=Cc1cc(Cl)c(O)c(Cl)c1 [GW406108X]	40
Cc1cc(O)cc(C)c1/C=C/c1cncc(C(N)=O)c1 [GW435821X]	100
COc1cc(/C=N/Nc2ncnc3[nH]ncc23)ccc1O [GW578748X]	50
COc1cc(C=NNc2ncnc3c2cnn3-c2ccccc2)ccc1O [GW513184X]	95
NS(=O)(=O)c1ccc(N/N=C2\C(=O)Nc3ccc(C(=O)NCCc4c[nH]cn4)cc32)cc1 [GW300660X]	72
